Apoferritin bind = binds horse apoferritin like a general anesthetic; P02791; apoferritin/1-aminoanthracene competitive binding, fluorescence; 350,000 tested, 0.074% active; Potency, µM (highest dose often 77.5 µM), without a hit: at the top dose activity change, negative = displacement, actives largely listed as inhibitors; note: % is set by controls: 0 for no effect and ±100 for the full control effect; nearly all actives have a fitted effect of over 20% in size
Target sequence (P02791 2-175 limits assumed): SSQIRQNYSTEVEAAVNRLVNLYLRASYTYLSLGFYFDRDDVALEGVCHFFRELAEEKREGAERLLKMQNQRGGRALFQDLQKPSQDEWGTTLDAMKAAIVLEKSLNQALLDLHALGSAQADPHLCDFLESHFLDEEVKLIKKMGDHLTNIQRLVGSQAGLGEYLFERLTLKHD
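Horse-spleen apoferritin (10 uM) in 50% saturated 1-aminoanthracene in PBS was incubated 10 min at room temperature with compound. Fluorescence (ex 380, em 535 nm) was normalized to free and bound 1-AMA, with concentration-response fitted by a four-parameter Hill equation.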
ERG-DNA inh = inhibitors of human ERG Ets domain-DNA interaction | P11308 | fluorescence polarization, His-ERG Ets domain / labelled DNA | Potency, µM (series often up to 76.9 µM), inactives show at the top dose FP activity, negative = inhibition, hits mostly inhibitors | 370,000 tested, 0.028% active | AID 624246; active = well fitted inhibition curve with a large enough effect in the polarisation, with a control signal flat; inconclusive = small, poorly fitted or top-dose-only effect, or effect the other way, or a change in a side signal; inactive = no such curve, though single readings can be large or run the other way; the % refers to the polarisation;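 note: polarization taken with two DNA probes labelled with fluorescein and Texas red; % of control where 0% means no effect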
Target sequence (P11308 whole entry, looked up, the tested form may be a part): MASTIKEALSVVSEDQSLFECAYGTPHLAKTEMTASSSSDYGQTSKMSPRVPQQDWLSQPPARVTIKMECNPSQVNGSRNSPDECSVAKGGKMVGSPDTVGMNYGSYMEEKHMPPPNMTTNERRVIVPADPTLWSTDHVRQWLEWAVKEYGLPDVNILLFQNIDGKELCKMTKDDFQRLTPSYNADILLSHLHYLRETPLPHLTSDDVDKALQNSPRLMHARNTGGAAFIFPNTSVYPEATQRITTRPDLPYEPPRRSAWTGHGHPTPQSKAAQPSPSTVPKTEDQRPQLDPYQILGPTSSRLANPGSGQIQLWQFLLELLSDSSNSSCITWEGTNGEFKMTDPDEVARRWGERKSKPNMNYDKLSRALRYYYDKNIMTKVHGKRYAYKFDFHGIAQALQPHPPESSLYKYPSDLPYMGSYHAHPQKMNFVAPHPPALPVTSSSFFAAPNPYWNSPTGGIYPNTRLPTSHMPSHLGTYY
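His-tagged ERG Ets domain (1 uM in the protein solution; 300mM KCl, 50mM Tris-HCl, 1mM EDTA, 1mM DTT, pH 7.5) received compound, then a probe mix of 5 nM fluorescein-DNA and 100nM Texas-615-DNA. Fluorescence polarization was read for both dyes.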
RGS12 GoLoco inh = RGS12 GoLoco-Gai1 interaction inhibition; P63096; Gai1:RGS12 GoLoco peptide FP, rhodamine, 10 min; Potency, µM (series often up to 61.6 µM), inactives show at the highest dose activity, negative = inhibition, actives largely listed as inhibitors; 230,000 tested, 0.44% active; AID 880; active = well fitted inhibition curve with a large enough effect, not every such curve was filed as active; inactive = no such curve, though single readings can be large or run the other way; note: % is set by controls: 0 for no effect and ±100 for the full control effect; nearly all actives have a fitted effect of over 30% in size
BRCA1 expr act = BRCA1 expression activation; 380,000 tested, 1.1% active; MCF7-BRCA1-FFLuc reporter, luminescence, 48 h; response scale: scaled: vehicle 0%, 10 µM genistein 100%; Potency, µM (doses to about 46.1 µM), inactives show at the highest dose activation, most hits filed as activators; AID 624202; note: nearly all actives have a fitted effect of over 80% in size
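48 h compound treatment of MCF7-BRCA1-FFLuc cells (phenol-red free MEM, 37 °C), then 15 min with luciferase substrate and luminescence imaging.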
An asterisk follows results filed as active; ? = inconclusive; . = no result given; ! = not confirmed by another sample; [ ] = remark or other dose. This is a sample that favours compounds with a hit; in the whole collection about 1.2% have one here. Unless noted, calls come from the whole dose curve; as a rule, active = well fitted curve in the direction sought with a large enough effect; inconclusive = small, poorly fitted or top-dose-only effect, or another doubt; inactive = no such curve, though single readings can be large; an effect the other way counts as inactive or inconclusive. Potency is the fitted concentration of half-maximal effect.

SMILES	Apoferritin bind	ERG-DNA inh	RGS12 GoLoco inh	BRCA1 expr act
CCc1ccc(S(=O)(=O)c2c[nH]c3cc(OC)c(OC)cc3c2=O)cc1	-11%	-1%	.	.
O=c1cc(-c2ccc(O)cc2)oc2cc(O)cc(O)c12	-11%[29.3 µM]	-11%	18µM*!	22µM*
CCOc1cccc(-c2cnc3cccnn23)c1	.	.	.	8.9µM*
CCc1ccc(C(=O)NC(=S)Nc2ccc3c(c2)OCCO3)cc1	-19%	0%	6%	6.3µM*
CCOc1ccccc1-c1nnc2n1N=C(c1cccc(OC)c1)CS2	-13%	.	.	.
COc1ccc2c3c(cccc13)C(=O)CC2	64%	28µM*	.	-5%
Cc1ccc(-c2csc(NC(=O)CSc3nc(C)cs3)n2)cc1	51%	-9%	-22%	11µM*
COc1ccc2[nH]c(-c3ccc(F)cc3F)cc(=O)c2c1	-2%[110 µM]	.	1%[88.7 µM]	.
Cn1c(SCc2ccccc2)nnc1-c1ccc2c(c1)OCO2	-8%	-4%	6%	6.3µM*
Cc1cccnc1Nc1nc(-c2ccc(F)cc2)cs1	-8%	22%	.	23%
CCC(=O)Nc1ccc(-c2nnc(SCc3ccccc3)n2C)cc1	.	.	.	6%
Cn1nccc1C(=O)OCC(=O)Nc1nc(-c2ccccc2)cs1	-24%	4%	5%	66%
Cc1ccc(S(=O)(=O)/N=C(/NC(=S)Nc2ccccc2)c2ccccc2)cc1	-6%	-1%	14%	?
Cc1csc(SCC(=O)Nc2sccc2C(N)=O)n1	-9%	3%	4%	6.3µM*
O=C(CCOc1ccccc1)NO	.	.	.	19%
CSCC[C@H](NC(=O)[C@H](CCC(N)=O)NC(=O)[C@H](CCCCN)NC(=O)[C@H](CCCNC(=N)N)NC(=O)[C@H](Cc1ccc(O)cc1)NC(=O)[C@H](CCCNC(=N)N)NC(=O)[C@H](CO)NC(=O)[C@H](Cc1ccc(O)cc1)NC(=O)[C@H](CO)NC(=O)[C@H](CC(=O)O)NC(=O)[C@@H](NC(=O)[C@@H](N)Cc1ccccc1)[C@@H](C)O)C(=O)N[C@@H](C)C(=O)N[C@H](C(=O)N[C@@H](CCCCN)C(=O)N[C@@H](CCCCN)C(=O)N[C@@H](Cc1ccc(O)cc1)C(=O)N[C@@H](CC(C)C)C(=O)N[C@@H](C)C(=O)N[C@@H](C)C(=O)N[C@H](C(=O)N[C@@H](CC(C)C)C(=O)NCC(=O)N[C@@H](CCCCN)C(=O)N[C@@H](CCCNC(=N)N)C(=O)N[C@@H](Cc1ccc(O)cc1)C(=O)N[C@@H](CCCCN)C(=O)N[C@@H](CCC(N)=O)C(=O)N[C@@H](CCCNC(=N)N)C(=O)N[C@H](C(=O)N[C@@H](CCCCN)C(=O)N[C@@H](CC(N)=O)C(=O)N[C@@H](CCCCN)C(N)=O)C(C)C)C(C)C)C(C)C	-4%	.	.	.
COc1ccc(-c2ccc(-c3noc(-c4ccccc4)n3)c(OC)n2)cc1	-12%	-7%	28%	37%
Cn1c([N+](=O)[O-])cnc1CN1CCN(CCO)CC1	.	.	3%[14.2 µM]	.
O=C(COC(=O)c1ccccc1OCc1cccc(Br)c1)Nc1ccc(Br)cc1	.	.	.	-9%
Fc1ccc(CSc2ccc(-c3ccco3)nn2)cc1	-9%	1%	7%	7.1µM*
O=C(Cc1cccs1)Nc1ccc(-c2nc3ccccc3[nH]2)cc1	-12%	5%	-5%	5.6µM*
CCOc1ccc(OCCn2nnc3ccccc3c2=O)cc1	-16%	-6%	-6%	1µM*
CC(C)=CCn1cnc2c1c(=O)n(C)c(=O)n2C	.	.	1%	.
Nc1ccc(C23CC4CC(CC(C4)C2)C3)cc1	8.9µM*	-5%	-1%	-3%
O=C(N/N=C/c1ccccc1C(F)(F)F)c1ccc2nc[nH]c2c1	-10%	-3%	.	7.1µM*
SMILES	Apoferritin bind	ERG-DNA inh	RGS12 GoLoco inh	BRCA1 expr act
Cc1cc(C)cc(-n2nnc(C(=O)NCc3ccco3)c2N)c1	-5%	4%	5%	1%
O=S(=O)(c1ccc2c(c1)CCCC2)N1CCN(c2nc(-c3ccccc3)nc3ccccc23)CC1	.	.	.	0%
COc1ccc(N2CCN(C(c3ccc(C)cc3)c3nnnn3C(C)(C)C)CC2)cc1 (stereo not given)	.	.	.	5%
COC(=O)c1scc(-c2ccc(C)cc2)c1S(=O)(=O)N1CCN(c2ccc(OC)cc2)CC1	3%	-2%	.	.
COC(=O)C1=C(C(=O)OC)[C@@H]2N(C)c3ccc(OC)cc3[C@@]23C[C@@H](C(=O)OC)N(S(=O)(=O)c2cccs2)C3=N1	.	.	3%[14.2 µM]	.
CCn1c(/C=C/N(C(C)=O)c2ccccc2)[n+](CC)c2ccc(Cl)cc21	-2%	6%	1.8µM*	-43%
CCN(CC)S(=O)(=O)c1ccc(C(=O)NCc2ccc3c(c2)cc(C)n3C)cc1	-21%	32µM*	-4%	1%
C[C@H](CCC(=O)O)C1CC[C@H]2C3CC[C@@H]4C[C@H](O)CC[C@]4(C)C3C[C@H](O)[C@]12C (stereo not given in full)	-7%	.	8%	.
CCc1nnc(NC(=O)c2ccc(NC(=O)C(C)C)cc2)s1	-2%	-3%	13%	11µM*
CN1CCC[C@@H]1c1cccnc1.O=C(O)c1ccccc1O.O=C([OH2+])c1ccccc1O.O=C([OH2+])c1ccccc1O.[Mn]	.	.	6%[14.2 µM]	.
COc1cc(/C=N/Nc2snc(SC)c2C#N)cc(OC)c1OC	-10%	-1%	33%	-58%
COc1cncc(C#Cc2ccccn2)c1	.	.	.	4.5µM*
O=C1c2ccccc2C(=O)N1c1ccc(O)cc1	.	.	.	8%
Cc1ccc(C(=O)NCCCc2ccccc2)c(Cl)c1	?	1%	.	?
COc1ccc2c(c1)CCC2=O	.	.	.	5%
CN=c1nc(-c2ccccc2)n(-c2ccccc2)s1	.	-9%	5µM*	14%
CCCCCCNC(=O)N[C@H](C(=O)NCCC[C@H]1CN2C(=NC[C@H]2C)N1CCC(c1ccccc1)c1ccccc1)C(C)O (stereo not given in full)	-18%	.	10µM*	.
CCOc1ccc(-c2cnc3cccnn23)cc1	.	.	.	7.1µM*
C/C(=C\c1ccc(N)cc1)c1nc2ccccc2[nH]1	-1%	5%	.	7.9µM*
Cc1ccc(-c2nc(=Nc3c(C)cc(C)cc3C)sn2-c2ccccc2)cc1	.	.	.	-69%
Cc1nn(CCOc2ccccc2)c(=O)n1-c1ccc(F)cc1	-15%	6%	4%	13µM*
CC(=O)[O][Al][O]C(C)=O	.	.	8%	.
Cc1nn(-c2ccccc2)c(/N=C/c2ccccc2O)c1-c1ccccc1	-12%	-3%	-17%	13µM*
Cc1cccn2cc(-c3ccccc3)nc12	-15%	-3%	7%	2µM*
COc1ccc2occ(C(=O)c3cccs3)c2c1	25µM*	2%	10%	49%
SMILES	Apoferritin bind	ERG-DNA inh	RGS12 GoLoco inh	BRCA1 expr act
CCCC(=O)Nc1ccc2nc(SCC(=O)Nc3ccc(N4CCOCC4)c(Cl)c3)sc2c1	-23%	0%	4.5µM*	-3%
COc1ccc(NC(=O)c2cc(C)on2)cc1	-8%	-5%	3%	7.1µM*
Cc1ccc(Nc2nc3nonc3[nH]c2=O)cc1	-15%	7%	2%	11µM*
Cc1ccc(OCCn2cnc3ccccc3c2=O)c([N+](=O)[O-])c1	5%	2%	8%	4.5µM*
CC(C)(O)C1Cc2cc(/C=C/C(=O)O)c(O)cc2O1 (stereo not given)	-7%	-25%	28µM*	8%
O=C(C[n+]1cc(-c2ccc(F)cc2)n2c1CCC2)c1cccs1	-12%	-7%	8%	2µM*
Cc1noc(C)c1S(=O)(=O)N1CCc2nc(-c3ccccc3)c3c(c2C1)CO[C@@H](C)C3	.	.	6%[14.2 µM]	.
COc1cccc(C2=N/C(=C\N(C)C)C(=O)O2)c1	-10%	-4%	9%	11µM*
C=CCn1cccc(C(=O)Nc2ccc(C)c(Cl)c2)c1=O	-4%	-1%	.	4.5µM*
CCc1cccc2cc(C(O)CNC(C)(C)C)oc12 (stereo not given)	-4%	.	.	.
Cc1ccc2c(c1)S/C(=C/c1ccc[n+](C)c1)N2CCO	-15%	1%	8.9µM*	-15%

Screening results as filed in PubChem BioAssay.
